Data: PubChem BioAssay
Active and inactive are the calls of the source.

Tests used:
[1] = system: Plasmodium falciparum Sir2 (PF13_0152, Sir2A); assay: pfSir2 binders on small-molecule microarrays, primary screen, biochemical, small-molecule microarray, 635 nm fluorescence (AID 1098); conditions: small-molecule microarray binding, fluorescence 635 nm; higher = more signal;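 note: score merges spot fluorescence intensity with its signal-to-noise ratio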
[2] = small-molecule microarray binders of probe aDKK1, primary screen, biochemical, biotinylated probe, 635/667 nm fluorescence (AID 1099); conditions: higher = more signal;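 note: score merges 667nm spot fluorescence with signal to noise across triplicate slides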
[3] = small-molecule microarray binders of probe aCHRDL2, primary screen, biochemical, biotinylated probe, 635/667 nm fluorescence (AID 1100); conditions: higher = more signal
[4] = splicing luciferase reporter signal modulators, primary screen, spliceosome inhibition project, cell-based, HEK293, splice +/- reporter (AID 1101); conditions: luminescence, 24 h, higher = more signal, called active from +8 up or from −8 down;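 note: HEK293 cells carrying a splicing-competent luciferase reporter gene; test concentration not given here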
[5] = target: Fibroblast growth factor 10 (Homo sapiens) (UniProt O15520); assay: FGF10 binders on small-molecule microarrays, primary screen, biochemical, small-molecule microarray, 635 nm fluorescence (AID 1102); conditions: FGF10 binding, fluorescence 635 nm, higher = more signal
Fibroblast growth factor 10 (Homo sapiens), sequence (O15520 whole entry, looked up): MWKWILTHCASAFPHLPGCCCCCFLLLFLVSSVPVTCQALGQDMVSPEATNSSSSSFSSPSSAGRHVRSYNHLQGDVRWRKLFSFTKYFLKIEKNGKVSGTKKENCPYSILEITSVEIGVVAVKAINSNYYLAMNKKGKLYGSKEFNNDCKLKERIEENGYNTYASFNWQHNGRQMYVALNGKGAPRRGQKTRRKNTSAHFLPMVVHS

[6] = system: glycogen synthase kinase-3 (GSK3A per assay name; protocol says GSK3B); assay: GSK3 binders on small-molecule microarrays, primary screen, biochemical, small-molecule microarray, 635 nm fluorescence, GSK3A (AID 1103); conditions: small-molecule microarray binding, fluorescence 635 nm; higher = more signal; note: the record names both GSK3A and GSK3B
[7] = target: Epidermal growth factor receptor (Homo sapiens) (UniProt P00533); assay: EGFR binders on small-molecule microarrays, primary screen, biochemical, small-molecule microarray, 635 nm fluorescence (AID 1104); conditions: EGFR binding, higher = more signal;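 note: score merges 667 nm emission intensity with spot signal to noise over triplicate slides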
Epidermal growth factor receptor (Homo sapiens), sequence (P00533 whole entry, looked up): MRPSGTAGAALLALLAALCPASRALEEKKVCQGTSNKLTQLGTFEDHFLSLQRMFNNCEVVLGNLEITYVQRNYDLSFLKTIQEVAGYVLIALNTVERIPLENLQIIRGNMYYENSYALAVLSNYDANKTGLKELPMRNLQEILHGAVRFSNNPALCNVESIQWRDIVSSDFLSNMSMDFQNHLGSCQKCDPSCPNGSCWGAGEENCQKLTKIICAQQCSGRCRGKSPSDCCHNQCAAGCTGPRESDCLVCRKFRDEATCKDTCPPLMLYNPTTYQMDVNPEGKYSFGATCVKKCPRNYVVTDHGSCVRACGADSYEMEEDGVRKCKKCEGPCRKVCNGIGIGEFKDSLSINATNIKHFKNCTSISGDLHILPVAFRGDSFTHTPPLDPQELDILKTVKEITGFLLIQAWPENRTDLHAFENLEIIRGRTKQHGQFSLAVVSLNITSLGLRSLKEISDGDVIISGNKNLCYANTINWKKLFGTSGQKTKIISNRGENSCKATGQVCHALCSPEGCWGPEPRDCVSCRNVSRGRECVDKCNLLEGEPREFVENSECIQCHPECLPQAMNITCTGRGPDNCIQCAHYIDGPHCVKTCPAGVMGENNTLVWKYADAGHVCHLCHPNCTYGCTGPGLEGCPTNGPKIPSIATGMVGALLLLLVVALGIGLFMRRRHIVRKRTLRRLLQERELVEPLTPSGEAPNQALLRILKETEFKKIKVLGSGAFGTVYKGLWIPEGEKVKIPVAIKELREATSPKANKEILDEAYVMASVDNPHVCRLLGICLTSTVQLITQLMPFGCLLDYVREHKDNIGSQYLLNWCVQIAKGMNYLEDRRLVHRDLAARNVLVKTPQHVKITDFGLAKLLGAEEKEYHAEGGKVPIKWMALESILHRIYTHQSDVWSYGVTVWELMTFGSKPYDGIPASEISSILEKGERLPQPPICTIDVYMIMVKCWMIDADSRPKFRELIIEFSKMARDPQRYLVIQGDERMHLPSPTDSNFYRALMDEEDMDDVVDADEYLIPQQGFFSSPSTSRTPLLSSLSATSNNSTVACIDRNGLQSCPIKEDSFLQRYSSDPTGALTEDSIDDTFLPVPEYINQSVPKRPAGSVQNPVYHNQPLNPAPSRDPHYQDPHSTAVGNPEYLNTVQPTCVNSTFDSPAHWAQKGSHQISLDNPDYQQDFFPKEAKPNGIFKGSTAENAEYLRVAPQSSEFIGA

[8] = target: Follistatin-related protein 3 (Homo sapiens) (UniProt O95633); assay: FSTL3 binders on small-molecule microarrays, primary screen, biochemical, small-molecule microarray, 635 nm fluorescence (AID 1105); conditions: FSTL3 binding, higher = more signal;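 note: score merges emission near 667 nm and signal to noise per printed spot across three slides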
Follistatin-related protein 3 (Homo sapiens), sequence (O95633 whole entry, looked up): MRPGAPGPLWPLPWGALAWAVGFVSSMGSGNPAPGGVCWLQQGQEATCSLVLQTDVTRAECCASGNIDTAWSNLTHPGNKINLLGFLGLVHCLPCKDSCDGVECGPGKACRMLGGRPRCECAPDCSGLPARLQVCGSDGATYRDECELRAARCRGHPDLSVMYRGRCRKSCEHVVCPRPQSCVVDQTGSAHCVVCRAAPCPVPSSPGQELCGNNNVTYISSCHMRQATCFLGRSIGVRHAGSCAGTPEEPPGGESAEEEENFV

[9] = target: Dickkopf-related protein 1 (Homo sapiens) (UniProt O94907); assay: DKK1 binders on small-molecule microarrays, primary screen, biochemical, small-molecule microarray, 635 nm fluorescence scan (AID 1106); conditions: DKK1 binding, higher = more signal;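 note: score merges emission near 667 nm with signal to noise over three replicate slides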
Dickkopf-related protein 1 (Homo sapiens), sequence (O94907 whole entry, looked up): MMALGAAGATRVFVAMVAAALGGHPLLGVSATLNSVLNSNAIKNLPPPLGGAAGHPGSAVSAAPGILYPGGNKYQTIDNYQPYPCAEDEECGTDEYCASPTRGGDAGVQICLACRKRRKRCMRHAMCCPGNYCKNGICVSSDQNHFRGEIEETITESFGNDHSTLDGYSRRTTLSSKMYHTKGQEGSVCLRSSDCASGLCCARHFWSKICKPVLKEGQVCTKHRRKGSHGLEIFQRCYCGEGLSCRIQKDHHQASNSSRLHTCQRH

[10] = system: Inhibin beta A chain (activin A); assay: INHBA (activin A) binders on microarrays, primary screen, biochemical, small-molecule microarray, 635 nm fluorescence scan (AID 1107); conditions: small-molecule microarray binding, higher = more signal;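 note: mouse activin A protein probed at 4.33 µg/mL on printed slides; score merges bound-protein fluorescence near 667 nm with spot signal-to-noise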
[11] = system: Human papillomavirus type 1a protein E7 (residues 44-93); assay: HPV1a E7 fragment binders on microarrays, primary screen, biochemical, small-molecule microarray, residues 44-93, 635 nm fluorescence (AID 1108); conditions: small-molecule microarray binding, fluorescence 635 nm; higher = more signal;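 note: E7 fragment applied at 1 µg/mL in TBST for 1 h at 4 C; score combines spot fluorescence with its signal to noise ratio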
[12] = modulators of HCV replicon luciferase signal, primary screen, HCV replication inhibitor project, Huh7 cells, luciferase reporter (AID 1109); conditions: 48 h, higher = more signal;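 note: huh7 hepatoma cells harbouring a luciferase neomycin HCV replicon reporter; luciferase luminescence as measure of HCV replicon replication; test concentration not given here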
[13] = target: Left-right determination factor 2 (Homo sapiens) (UniProt O00292); assay: LEFTY2 binders on small-molecule microarrays, primary screen, biochemical, small-molecule microarray, 635 nm fluorescence scan (AID 1110); conditions: LEFTY2 binding, higher = more signal
Left-right determination factor 2 (Homo sapiens), sequence (O00292 whole entry, looked up): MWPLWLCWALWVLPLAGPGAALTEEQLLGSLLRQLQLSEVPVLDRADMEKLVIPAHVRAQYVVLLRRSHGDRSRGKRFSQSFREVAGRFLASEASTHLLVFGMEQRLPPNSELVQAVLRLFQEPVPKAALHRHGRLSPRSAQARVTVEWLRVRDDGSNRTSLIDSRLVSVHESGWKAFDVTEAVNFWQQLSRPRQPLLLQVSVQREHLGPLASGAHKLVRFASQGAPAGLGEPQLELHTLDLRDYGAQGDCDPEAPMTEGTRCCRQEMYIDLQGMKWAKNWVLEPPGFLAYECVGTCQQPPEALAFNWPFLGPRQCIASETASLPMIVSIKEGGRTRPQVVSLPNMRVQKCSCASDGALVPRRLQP

[14] = target: Calmodulin-1 (Homo sapiens) (UniProt P0DP23); assay: CALM1 binders on microarrays, EGTA buffer, profiling panel, biochemical, small-molecule microarray, Cy5-labelled CALM1 (AID 1111); conditions: Cy5-CALM1 binding fluorescence, higher = more signal;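 note: labelled calmodulin applied in Tris saline Tween buffer holding calcium plus EGTA and DTT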
[15] = target: Calmodulin-1 (Homo sapiens) (UniProt P0DP23); assay: calcium-bound CALM1 binders on microarrays, profiling panel, artefact control for SMM control-protein annotation, biochemical, small-molecule microarray, Cy5-labelled CALM1, plus calcium (AID 1112); conditions: Cy5-CALM1 binding fluorescence, higher = more signal;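 note: score merges spot fluorescence with signal to noise from triplicate slides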
[16] = small-molecule microarray binders of probe aWnt5a, primary screen, biochemical, biotinylated probe, 635/667 nm fluorescence (AID 1113); conditions: higher = more signal;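 note: score merges 667 nm fluorescence intensity with signal-to-noise per printed feature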
[17] = small-molecule microarray binders of probe aShh, primary screen, biochemical, biotinylated probe, 635/667 nm fluorescence (AID 1114); conditions: higher = more signal;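 note: probe is biotin-labelled aShh protein from a stem cell growth factor screen; measures binding of labelled protein to compounds printed on the slide; score merges feature fluorescence at 667 nm with signal-to-noise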
[18] = small-molecule microarray binders of probe aNog, primary screen, biochemical, biotinylated probe, 635/667 nm fluorescence (AID 1115); conditions: higher = more signal;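 note: probe is biotinylated aNog protein used at 0.15 µg/mL for 1 h at 4 C; z-score combines 667 nm fluorescence of each spot with its signal to noise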
[19] = target: Torsin-1A-interacting protein 1 (Homo sapiens) (UniProt Q5JTV8); assay: LAP1 binders from COS7 cell lysate, primary screen, small-molecule microarray, 635/667 nm fluorescence (AID 1116); conditions: COS7-hLAP1 lysate binding, 635 nm fluorescence, higher = more signal
Torsin-1A-interacting protein 1 (Homo sapiens), sequence (Q5JTV8 whole entry, looked up): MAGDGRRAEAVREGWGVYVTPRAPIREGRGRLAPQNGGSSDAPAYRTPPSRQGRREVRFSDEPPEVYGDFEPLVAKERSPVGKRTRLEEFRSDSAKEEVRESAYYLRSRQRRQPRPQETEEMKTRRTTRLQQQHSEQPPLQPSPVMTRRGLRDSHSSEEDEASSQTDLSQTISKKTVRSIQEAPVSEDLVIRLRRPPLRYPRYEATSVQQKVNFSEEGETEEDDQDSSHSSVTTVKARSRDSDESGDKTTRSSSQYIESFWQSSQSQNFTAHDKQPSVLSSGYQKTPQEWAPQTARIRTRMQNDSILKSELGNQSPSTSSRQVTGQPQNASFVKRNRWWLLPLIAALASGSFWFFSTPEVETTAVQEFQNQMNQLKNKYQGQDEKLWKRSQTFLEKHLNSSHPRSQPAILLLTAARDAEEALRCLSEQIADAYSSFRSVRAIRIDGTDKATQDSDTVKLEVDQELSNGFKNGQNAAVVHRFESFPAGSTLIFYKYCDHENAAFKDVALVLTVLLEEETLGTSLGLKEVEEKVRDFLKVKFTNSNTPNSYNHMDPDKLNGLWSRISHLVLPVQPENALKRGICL

[20] = target: Alpha-bungarotoxin (Bungarus multicinctus) (UniProt P60615); assay: alpha-bungarotoxin binders on microarray, profiling panel, artefact control for SMM control protein annotation, biochemical, small-molecule microarray, Alexa647 label, 635/667 nm fluorescence (AID 1117); conditions: alpha-BTX-A647 binding fluorescence, higher = more signal
Alpha-bungarotoxin (Bungarus multicinctus), sequence (P60615 whole entry, looked up): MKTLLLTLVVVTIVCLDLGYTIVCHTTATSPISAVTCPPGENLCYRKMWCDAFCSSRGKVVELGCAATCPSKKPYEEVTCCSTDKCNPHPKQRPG

| SMILES | composite z-score [1] | composite z-score [2] | composite z-score [3] | z-score [4] | composite z-score [5] | composite z-score [6] | composite z-score [7] | composite z-score [8] | composite z-score [9] | composite z-score [10] | composite z-score [11] | z-score [12] | composite z-score [13] | composite z-score [14] | composite z-score [15] | composite z-score [16] | composite z-score [17] | composite z-score [18] | composite z-score [19] | composite z-score [20] |
| --- | --- | --- | --- | --- | --- | --- | --- | --- | --- | --- | --- | --- | --- | --- | --- | --- | --- | --- | --- | --- |
| CC(C)[Si]1(C(C)C)OCc2cc(C3CC3)nc(-c3ccc(Oc4ccccc4)cc3)c21 | -0.777 | 0.15 | 0.056 | -0.654 (inactive) | -0.382 | -0.964 | -0.233 | -0.816 | -0.604 | 0.228 | -1.16 | -2.24 | -0.168 | -0.289 | 0.631 | -0.18 | -0.117 | -0.0208 | -0.414 | -0.336 |
| CCOC(=O)C[C@H]1[C@H](OC(=O)c2ccccc2-c2ccccc2)[C@@H](NC(=O)c2ccc3ccccc3n2)c2cc(OCCCO)ccc2N1C(=O)Cc1ccc(OC)cc1 | -0.235 | 0.0006 | -0.302 | -0.378 (inactive) | 0.463 | 0.0131 | 0.238 | 0.176 | 0.0349 | 0.711 | 0.345 | -2.09 | 0.414 | -0.216 | -0.224 | -0.124 | -0.182 | -0.147 | 0.781 | 0.365 |
| COc1ccc(CCNC(=O)[C@@H]2c3ccccc3C(=O)N(C3CCCCC3)[C@H]2c2ccc(CO)cc2)cc1 | 1.35 | 0.0099 | 0.692 | 0.43 (inactive) | 0.542 | 0.32 | -0.227 | 0.0696 | -0.487 | 0.177 | 1.48 | -1.82 | -0.306 | 0.112 | -0.184 | -0.0403 | 0.0098 | -0.402 | -0.17 | 0.371 |
| CCOC(=O)C[C@H]1[C@H](OC(=O)c2ccc(C(=O)c3ccccc3)cc2)[C@@H](NC(=O)c2ccc3ccccc3n2)c2cc(OCCCO)ccc2N1C(=O)Cc1ccc(OC)cc1 | -0.318 | 0.57 | -0.385 | 0.187 (inactive) | 0.0466 | 0.354 | 0.196 | 0.346 | 0.239 | 0.188 | 0.947 | 0.361 | 0.471 | 1.08 | 0.0823 | -0.202 | 0.0115 | -0.259 | -0.0179 | -0.0434 |
| CN(C)C(=O)[C@]1(CCC(=O)OC(C)(C)C)N=C(c2ccc(OCCCO)cc2)O[C@@H]1c1ccccc1CN=[N+]=[N-] | 1.45 | -0.594 | 1.08 | -0.561 (inactive) | 0.518 | 0.7 | 0.195 | 0.47 | -0.396 | 0.418 | 1.44 | -2.19 | -0.502 | 2.31 | 0.392 | 0.26 | 0.4 | 1.13 | 2.9 | 1.81 |
| COc1ccc([Si](C)(C)[C@@H]2[C@@H](CC(=O)N(CCO)Cc3ccccc3)O[C@]3(C(=O)N(Cc4cccc(N5CCCCC5=O)c4)c4ccccc43)[C@H]2C)cc1 | 1.16 | -0.0247 | 0.505 | -0.166 (inactive) | 0.883 | 0.1 | 0.242 | 0.84 | 0.419 | 0.493 | 0.846 | -3.89 | 0.478 | 0.822 | 0.645 | 0.0825 | 0.128 | 1.73 | 0.761 | 0.672 |
| CCCC=C(CCC)[C@@H](NP(=O)(c1ccccc1)c1ccccc1)c1ccc(-c2ccccc2)cc1 | 0.517 | 0.719 | 0.581 | -2.98 (inactive) | 1.11 | 1.27 | 0.183 | 1.18 | -0.0014 | 0.479 | 1.23 | -2.72 | 0.53 | 0.877 | 0.796 | 0.328 | 0.972 | 1.35 | 0.946 | 1.3 |
| CCOC(=O)C[C@H]1[C@H](OC(=O)c2ccc(C(=O)c3ccccc3)cc2)[C@@H](NC(=O)CC(C)C)c2cc(OCCCO)ccc2N1C(=O)c1ccccc1 | 0.449 | -0.0013 | -0.345 | -0.958 (inactive) | 0.515 | 0.972 | 0.141 | 1.17 | 0.95 | 0.158 | 1.3 | -1.12 | 0.53 | 0.735 | -0.165 | -0.0758 | -0.167 | -0.0927 | 0.537 | 0.741 |
| COc1ccc([Si](C)(C)[C@@H]2[C@@H](CC(=O)N3CCC[C@H]3CO)O[C@]3(C(=O)N(Cc4cccc(N5C(=O)COc6ccccc65)c4)c4ccccc43)[C@H]2C)cc1 | 0.911 | -0.0948 | 0.157 | -1.06 (inactive) | 0.723 | 0.746 | 0.447 | 0.579 | 0.173 | 0.615 | 1.35 | -4.2 | 0.486 | 1.49 | 0.343 | 0.0215 | 0.131 | -0.368 | 1.41 | 0.678 |
| COCCOC(=O)N1C(=O)[C@@]2(c3cc(C#CC4=CCCCC4)ccc31)[C@H](c1ccccc1OCCO)N1[C@H](c3ccccc3)[C@H](c3ccccc3)OC(=O)[C@H]1[C@@H]2C(=O)NC[C@H](O)c1ccccc1 | 1.53 | 0.036 | -0.135 | -1.76 (inactive) | 1.19 | 1.3 | 0.741 | 1.42 | 0.752 | 0.755 | 1.4 | -3.19 | 0.869 | 1.04 | 0.213 | 0.0839 | 0.0081 | -0.939 | 0.978 | 1.64 |
| CC(C)c1ccc(NN2C(C(O)c3ccc(F)cc3)C=CC3C(=O)N(c4ccccc4)C(=O)C32)cc1 (stereo not given) | 1.28 | 0.47 | 0.775 | -0.548 (inactive) | 1.07 | 0.275 | 0.3 | 1.37 | -0.0647 | 0.869 | 1.44 | -0.619 | 0.397 | 1.24 | -0.0298 | 0.105 | 0.246 | 1.75 | 0.305 | 1.39 |
